# High-throughput results (PubChem BioAssay)
# A selection: hits, their analogues and other compounds. The true share with any hit is near 18%.
# TDP1 cell CPT: growth inhibition of DT40 Tdp1-/-;hTDP1 cells with camptothecin (screen for TDP1 inhibitors); AID 686979; 420,000 tested, 12% active; chicken DT40 Tdp1-/-;hTDP1 cells + 20 nM CPT, ATP luminescence, 48 h; Potency, µM (series often up to 46.2 µM), for the others: at the top dose activity change, negative = growth inhibition, actives largely listed as inhibitors; also: potency is read from the fitted curve at half-maximal effect; nearly all actives have a fitted effect of over 55% in size
#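 Cell growth measured by CellTiter-Glo luminescence after a minimum 48 h, 37 C compound exposure with 20 nM CPT in Tdp1-knockout DT40 cells stably expressing hTDP1, seeded 400/well; qHTS titration format.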
# LDHA inh: LDHA (human) enzyme inhibition; P00338; purified LDHA, NADH/diaphorase-resazurin fluorescence; stronger effect = lower value; activity change, % (values are at about 110 or 230 µM); 480,000 tested, 0.15% active; in the data active = activity change below about -30%; inconclusive = mostly about -25% to -30%;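 also: plate controls were DMSO wells for no effect and wells without enzyme for full effect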
#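 Remaining NADH was detected by diaphorase (0.133 mg/mL) converting 37 µM resazurin to fluorescent resorufin, read at 0 and 20 minutes. The preceding 5-minute room-temperature reaction used 2 nM LDHA, 0.2 mM sodium pyruvate and 0.06 mM NADH at pH 7.4.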
# IL1B secr inh: inflammasome signaling inhibition, IL-1 beta readout; THP-1 LPS/ATP IL-1B secretion, AlphaLISA, 16 h; stronger effect = lower value; 360,000 tested, 4.7% active; activity change, % at 57.5 µM; in the data active = activity change below about -50%; inconclusive = mostly about -30% to -49%
#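 Secreted IL-1B measured by AlphaLISA bead assay after 16 h compound exposure of THP-1 cells; compounds (final up to 57.5 uM) added 1 h before LPS (250 ng/mL) and ATP (1.25 mM) stimulation; lower signal means less secretion.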
# DT40 TDP1 no CPT: qHTS for Inhibitors of human tyrosyl-DNA phosphodiesterase 1 (TDP1): qHTS in cells in absence of CPT; DT40 Tdp1-/- hTDP1 cells, no CPT, ATP luminescence, 48 h; 420,000 tested, 15% active; Potency, µM (series often up to 46.2 µM), inactives show at the highest dose activity change, negative = growth inhibition, most hits filed as inhibitors; AID 686978, 2013; also: potency is read from the fitted curve at half-maximal effect; nearly all actives have a fitted effect of over 55% in size
#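 Camptothecin absent (DMSO only). Human TDP1-complemented DT40 knockout cells, 400 cells/well, 37 °C for minimum 48 hr; ATP measured via CellTiter-Glo, 30 min dark incubation, luminescence.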
# VP16 counter: Gal4-VP16 reporter inhibition counter-screen; Potency, µM (top dose mostly 53.6 µM), without a hit: at the top dose activity, negative = inhibition, most hits filed as inhibitors; 310,000 tested, 3.5% active; Drosophila S2 Gal4-VP16 UAS-luciferase, luminescence, 20 h; AID 2546;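 also: Gal4-VP16 expression switched on by copper sulfate through the metallothionein promoter; potency is read from the fitted curve at half-maximal effect; nearly all actives have a fitted effect of over 50% in size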
# RORgamma inh: ROR gamma (mouse) transcription inhibition; 310,000 tested, 5.4% active; P51450; Potency, µM (top dose mostly 53.6 µM), for the others: top-dose activity change, negative = inhibition, usual class: inhibitors; Drosophila S2 Gal4-RORgamma UAS-luciferase reporter, 20 h; also: potency is read from the fitted curve at half-maximal effect; nearly all actives have a fitted effect of over 60% in size
# Target sequence (P51450 whole entry, looked up, the tested form may be a part): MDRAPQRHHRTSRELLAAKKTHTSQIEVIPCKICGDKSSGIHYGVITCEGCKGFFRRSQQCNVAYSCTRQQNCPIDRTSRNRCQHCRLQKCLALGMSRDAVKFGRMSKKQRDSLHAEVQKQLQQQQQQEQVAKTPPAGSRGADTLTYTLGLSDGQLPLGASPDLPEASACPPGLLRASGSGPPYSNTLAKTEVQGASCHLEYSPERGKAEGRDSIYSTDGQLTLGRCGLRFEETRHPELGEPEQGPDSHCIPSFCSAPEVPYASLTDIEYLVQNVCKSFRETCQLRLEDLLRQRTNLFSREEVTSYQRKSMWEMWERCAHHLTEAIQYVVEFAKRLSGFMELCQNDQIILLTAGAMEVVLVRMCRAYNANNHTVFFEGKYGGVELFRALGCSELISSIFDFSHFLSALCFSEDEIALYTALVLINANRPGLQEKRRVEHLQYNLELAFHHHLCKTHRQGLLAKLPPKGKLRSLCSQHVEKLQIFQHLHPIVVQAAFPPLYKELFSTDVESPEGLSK
#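 Luminescence from a UAS-regulated Photinus luciferase reporter in stably transfected Drosophila Schneider cells is measured; decreased signal marks ROR gamma inhibition. Fusion expression is induced by 700 uM copper sulfate for 20 hr.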
# * hit, by the source's call; ? = inconclusive; . = no result shown; [ ] = another dose, or the depositor's remark. Unless noted, calls follow the shape of the dose curve; as a rule, active = well fitted curve in the direction sought with a large enough effect; inconclusive = small, poorly fitted or top-dose-only effect, or another doubt; inactive = no such curve, though single readings can be large; an effect the other way counts as inactive or inconclusive. Unless noted, % is scaled to controls: 0 for no effect and ±100 for the full control effect.
SMILES,TDP1 cell CPT,LDHA inh,IL1B secr inh,DT40 TDP1 no CPT,VP16 counter,RORgamma inh
CCCn1c(CN2CCN(C(=O)OCC)CC2)nc2cc(NC(=O)c3ccc(Cl)cc3)ccc21,.,3.9,.,.,.,.
CCN1CCN(Cc2ccc(NC(=O)c3cc(NC(=O)c4cnnc5ccccc45)cc(OC)c3)cc2C(F)(F)F)CC1,8.2µM*,3.6,2.9,6.51µM*,-0.7%,?
COc1cc(NC(=O)c2ccc(NC(=O)N3CCSc4ncccc43)cc2)cc(OC)c1,14.6µM*,4.3,.,13µM*,.,.
O=C(N/N=C/c1cccs1)c1cc(-c2ccncc2)nc2ccccc12,0.581µM*,-6.4,19.3,0.581µM*,7.08µM*,5.01µM*
CCN(Cc1ccncc1)C(=S)NCc1ccccc1,-0.3%,-1.9,-2.8,-8.0%,1.0%,5.7%
N#CCCN(C(=O)CN1CCCC1c1ccc2c(c1)OCCO2)c1ccccc1F (stereo unspecified),.,0.6,.,.,.,.
CC(NS(=O)(=O)c1cccs1)c1ccccn1 (stereo unspecified),.,5.2,.,.,.,.
CC1CCCCC1NC(=O)c1ccc2ccccc2n1 (stereo unspecified),.,12.9,.,.,.,.
CCOC(=O)c1cc(-c2ccccc2)n(CC(=O)Nc2cccc(OC)c2)c1C,?,-10.3,-16.2,5.8µM*,-25.6%,-21.9%
CCOc1ccc(S(=O)(=O)Nc2nc3ccccc3nc2N2CCC(O)CC2)cc1,.,8.0,.,.,.,.
CC(C)C1C/C(=N/NC(N)=S)C=C2CCCCC21 (stereo unspecified),.,13.6,.,.,.,.
CCCC(C)C(=O)Nc1nnc(Cc2ccc(OC)c(OC)c2)s1 (stereo unspecified),.,0.4,.,.,.,.
CNC(=O)c1ccc(S(=O)(=O)Nc2ccccc2)cc1,.,-7.6,.,.,.,.
Cc1ccc(S(=O)(=O)N(CC(=O)O)Cc2ccc(Cl)cc2Cl)cc1,.,-5.3,.,.,.,.
COc1ccc(CCCC(=O)N/N=C/c2cccc(OC)c2O)cc1C,1.84µM*,8.4,73.4,1.64µM*,0.126µM*,0.224µM*
O=C(Nc1cccc(F)c1)C1CCCN(S(=O)(=O)c2cccc3cccnc23)C1 (stereo unspecified),18.4µM*,-4.2,-27.6,23.1µM*,13.8%,27.7%
CCn1nc(C(=O)N(Cc2nc3ccccc3c(=O)[nH]2)C(C)C)c2ccccc2c1=O,.,-21.4,.,.,.,.
OC(c1ccc(F)c(F)c1)c1ncc(-c2cccc(C(F)(F)F)c2)[nH]1 (stereo unspecified),?,-3.7,-11.8,16.4µM*,.,.
O=C(O)C1CCCCN1C(=O)c1ccc(Cl)c(S(=O)(=O)N2CCCCC2)c1 (stereo unspecified),.,4.1,.,.,.,.
O=C(O)C/C(=C/c1ccc(OC(F)F)cc1)c1nc2ccccc2s1,.,1.1,.,.,.,.
O=C(NNC(=O)c1ccccc1O)c1ccc(S(=O)(=O)Nc2ccccc2)cc1,?,5.5,45.3,16.4µM*,.,.
O=C(CSc1nc(-c2ccccc2)no1)N1CCN(c2ccccc2F)CC1,-27.9%,-4.9,.,-12.6%,.,.
CN1C(=O)[C@H]2[C@@H](c3ccc(C(F)(F)F)cc3)N[C@]3(CCCN(Cc4ccc(C(F)(F)F)cc4)C3=O)[C@H]2C1=O,23.1µM*,3.5,-4.4,18.4µM*,.,.
CN(C)S(=O)(=O)c1ccc(C(=O)Nc2nnc(-c3ccc4c(c3)CCCC4)o2)cc1,2.91µM*,-8.1,3.8,5.17µM*,0.0891µM*,0.126µM*
CC(C)Cn1c(N)c(C(=O)COC(=O)[C@H](C)NC(=O)c2ccccc2Cl)c(=O)n(C)c1=O,?,-3.0,7.0,-28.8%,.,.
SMILES,TDP1 cell CPT,LDHA inh,IL1B secr inh,DT40 TDP1 no CPT,VP16 counter,RORgamma inh
CCOC(=O)N1CCC(NC(=O)c2cnn(-c3ccc(OC)cc3)c2C2CCN(C(=O)OC(C)(C)C)CC2)CC1,18.4µM*,0.4,.,?,.,.
Cc1ccc(OCC(=O)Nc2nc(-c3ccccn3)cs2)c(C)c1,?,0.8,45.1,?,.,.
NC1=NC[C@H](CC2CCCCC2)N1CCc1cc(C(F)(F)F)cc(C(F)(F)F)c1,5.8µM*,2.7,-27.5,7.31µM*,-0.1%,0.7%
COc1cccc2c(=O)c(SC(F)(F)C(F)C(F)(F)F)c(C)[nH]c12 (stereo unspecified),?,-2.7,13.8,18.4µM*,-6.7%,-4.3%
CCOC(=O)c1ccc2c(c1)N(C(CC)C(=O)Nc1ccccc1OC)C(=O)c1ccccc1S2 (stereo unspecified),.,-10.5,.,.,.,.
COc1cccc(/C=N/NC(=O)CNC(=O)c2ccncc2)c1O,?,2.2,1.0,?,?,15.8µM*
COc1ccccc1NC(=O)Cc1csc(NC(=S)Nc2ccc(C)cc2)n1,?,-15.3,6.1,?,2.82µM*,0.891µM*
CCN(c1ccccc1)S(=O)(=O)c1cc(C(=O)Nc2ccc(Br)cc2)ccc1F,20.6µM*,-3.2,?,20.6µM*,12.6µM*,17.3%
CC(=O)N(Cc1ccco1)CC1C(C)C=C(C)CC1C (stereo unspecified),.,0.9,.,.,.,.
Nc1cc([N+](=O)[O-])ccc1OCc1ccccc1,18.4µM*,-4.2,6.6,?,.,.
O=C(Nc1ccc(CN2CCOCC2)cc1)c1ccccc1F,-3.8%,7.5,-8.1,6.2%,11.2µM*,0.631µM*
COc1cc(NC(=O)c2cccc(Cl)c2)c(OC)cc1NC(=O)CN1CCOCC1,?,5.2,-21.0,?,1.3%,-7.2%
CC12CC3CC(C)(C1)CC(C(=O)NC1=NCCS1)(C3)C2,-2.2%,-1.2,0.0,-23.3%,7.94µM*,2.82µM*
Cc1ccc(S(=O)(=O)NCCc2cccc3cccnc23)cc1,.,3.2,.,.,.,.
Cc1cccc(C)c1OCC(=O)NCc1ccc(Cn2cccn2)cc1,.,-11.2,.,.,.,.
CCOC(=O)c1c(C)oc2ncnc(N3CCN(c4ccccc4F)CC3)c12,18.4µM*,3.9,.,13µM*,.,.
CCNc1nc(NCC)nc(SCCOc2ccc(C)cc2)n1,20.6µM*,-0.1,-7.6,18.4µM*,?,?
O=C(c1ccccc1F)N(Cc1ccco1)C1CC1,.,4.0,.,.,.,.
COc1ccc(C2=NN(c3ccc(C(=O)O)cc3)C(c3ccc(OC)c(OC)c3)C2)cc1 (stereo unspecified),-22.3%,-3.4,-16.5,?,-15.4%,7.08µM*
Cn1c(=O)[nH]c(=O)c2c1nc(N1CCOCC1)n2Cc1cccc(Br)c1,.,-2.8,.,.,.,.
Cn1cc(C(=O)C(=O)N2CCCc3ccccc32)c2ccccc21,16.4µM*,-3.3,21.0,13µM*,0.7%,-4.0%
CCC(=O)N1CCc2cc(S(=O)(=O)N(C)c3ccc(OC)cc3OC)ccc21,?,-2.9,-4.1,?,0.8%,44.9%
COc1ccc(-c2c[n+]3c(n2-c2ccccc2)SCC3)cc1OC,-2.3%,-4.6,43.8,?,2.5%,1.3%
